For assay [1], the target named is Cytochrome P450 3A7 (Homo sapiens) (UniProt P24462). Put plainly: Cytochrome P450 family 3 subfamily A member 7 (CYP3A7) small molecule antagonists: luciferase biochemical qHTS assay (AID 1963596). Further: on the % scale 0 is the no-effect control and ±100 the full control effect; nearly all actives have a fitted effect of over 40% in size. Summed up: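 Compounds were screened in qHTS format for interference with CYP3A7 turnover of a proluciferin substrate. Reactions ran 1 h at room temperature after NADPH regeneration solution was added, then luciferin product was detected by luminescence.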
Chain of Cytochrome P450 3A7 (Homo sapiens) (P24462 whole entry, looked up): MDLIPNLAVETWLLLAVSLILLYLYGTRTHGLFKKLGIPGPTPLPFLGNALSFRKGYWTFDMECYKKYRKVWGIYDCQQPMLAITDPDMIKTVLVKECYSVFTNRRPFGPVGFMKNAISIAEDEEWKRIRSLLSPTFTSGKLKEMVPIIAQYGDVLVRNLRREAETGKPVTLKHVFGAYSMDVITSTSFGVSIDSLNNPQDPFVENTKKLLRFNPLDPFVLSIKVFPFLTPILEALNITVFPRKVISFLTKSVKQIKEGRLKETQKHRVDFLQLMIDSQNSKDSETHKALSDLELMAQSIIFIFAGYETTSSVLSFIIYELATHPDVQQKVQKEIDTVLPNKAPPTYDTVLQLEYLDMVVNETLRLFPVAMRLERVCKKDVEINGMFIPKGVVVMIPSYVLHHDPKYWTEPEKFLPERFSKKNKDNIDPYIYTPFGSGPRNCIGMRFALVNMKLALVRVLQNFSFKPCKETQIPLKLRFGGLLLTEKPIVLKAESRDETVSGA
A general note: Quantitative high-throughput screening tests each substance at several concentrations.

The nature of assay [2]: Viability qHTS for spleen associated tyrosine kinase inhibitor (SYKi) drug resistant MV4-11 cells (AID 1963824). Further: nearly all actives have a fitted effect of over 35% in size. Further: potency means the concentration at half of the fitted maximal effect. Summed up: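 SYK-inhibitor-resistant MV4-11 AML cells were seeded at 500 per well onto compound and cultured 72 hours (37 °C, 5% CO2). CellTiter-Glo was then added, and after 10 min at room temperature, luminescence gave viability.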
Assay [3] in a line: Quantitative highthroughput screen to assess conditional lethalithy of NOMO1 cells grown in RPMI1640 with untreated serum (RPMI+s) (AID 1963876).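 Further: 100% = DMSO wells and 0% = empty wells without cells; nearly all actives have a fitted effect of over 35% in size.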 Summed up:
(§1)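 Each medium arm—HPLM with 10% dialyzed FBS, or RPMI1640 with 5 mM glucose and 10% untreated or dialyzed FBS—was screened against an 11-point, 3-fold compound titration for 48 h at 37 °C, with CellTiter-Glo luminescence as endpoint.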

Assay [4] is described as follows: Quantitative highthroughput screen to assess conditional lethalithy of NOMO1 cells grown in Human Plasma-Like Medium with dialyzed fetal bovine serum (HPLM+ds) (AID 1963878).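 Further: 100% = DMSO wells and 0% = empty wells on each plate; nearly all actives have a fitted effect of over 35% in size.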 Summed up:
as §1

Assay [5] in a line: Quantitative highthroughput screen to assess conditional lethalithy of P12 Ichikawa cells grown in Human Plasma-Like Medium with dialyzed fetal bovine serum (HPLM+ds) (AID 1963879). Further: series mostly up to about 46 µM; nearly all actives have a fitted effect of over 35% in size. The conditions noted are these: Potency: viability. Summed up:
as §1

The nature of assay [6]: Quantitative highthroughput screen to assess conditional lethalithy of P12 Ichikawa cells grown in RPMI1640 with untreated serum (RPMI+s) (AID 1963881). The settings on record: Potency: viability. Summed up: as §1
The nature of assay [7]: Quantitative highthroughput screen to assess conditional lethalithy of SEM cells grown in Human Plasma-Like Medium with dialyzed fetal bovine serum (HPLM+ds) (AID 1963882). Summed up: as §1
A short description of assay [8]: Quantitative highthroughput screen to assess conditional lethalithy of SEM cells grown in RPMI1640 with unreated serum (RPMI+s) (AID 1963883). An outline of the steps: as §1
The nature of assay [9]: Quantitative highthroughput screen to assess conditional lethalithy of SEM cells grown in RPMI1640 with dialyzed fetal bovine serum (RPMI+ds) (AID 1963884). Summed up: as §1
A short description of assay [10]: Cellular viability qHTS for adrenocortical cancer (ACC) cell line NCI-H295R (AID 1963990). Further: nearly all actives have a fitted effect of over 60% in size. Further: potency means the concentration at half of the fitted maximal effect. An outline of the steps: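 Viability of NCI-H295R after 48 h of treatment (final up to 46 uM) measured through cellular ATP luminescence.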
A short description of assay [11]: Cellular viability qHTS for adrenocortical cancer (ACC) cell line SW-13 (AID 1963989). Further: nearly all actives have a fitted effect of over 65% in size. Further: potency means the concentration at half of the fitted maximal effect.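 On activity (max response): cells grown in serum-free medium with ITS supplement; on the % scale 0 is the no-effect control and ±100 the full control effect.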 The settings on record: SW-13 ACC cells viability, CellTiter-Glo, 48 h; activity (max response): stronger effect = lower value. Summed up: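 Here, serum-free SW-13 cultures were dosed up to 46 uM. Following 48 h, ATP-dependent luminescence (CellTiter-Glo) reported viable cells, and logistic modeling produced IC50 values.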

Molecules are shown by their SMILES. Several values for one entry are separate records, joined by “and”; a condition that tells them apart may be missing. Equal entries are not always repeated. Results filed as inconclusive are left out. Unmarked numbers belong to inactive results. Activity calls are given as the source filed them. The call rests on the fitted dose curve; in most records, active means well fitted curve in the direction sought with a large enough effect; inconclusive means small, poorly fitted or top-dose-only effect, or another doubt; inactive means no such curve, though single readings can be large; an effect the other way counts as inactive or inconclusive.

In the case of `O=C(NCc1ccccc1)c1ccc2c(=O)n(-c3cccc(C(F)(F)F)c3)c(=S)[nH]c2c1`, the Potency result in assay [1] and in assay [2] was “inactive” each time.
For `COc1cc(OC)c(NC(=O)c2ccc(Cc3cc4c(cc3C)C(C)(C)CCC4(C)C)o2)c(OC)c1`, the Potency result in assay [1] was “inactive”. In addition, the Potency in assay [2] is 11.6 µM (active).
For `CCN(CC)CCCC(C)Nc1nc(C)cc(Nc2ccc3nc(C)cc(N)c3c2)n1` (configuration not stated), the Potency entry in assay [1], in [3], in assay [4], in assay [5], in assay [6] and in [7] was “inactive” in each case. Besides, the Potency entry in assay [8], in [9] and in assay [10] was “inactive” in each case. The Potency in assay [2] is 16.6 µM (active).
Turning to `Cc1cccc(C)c1NC(=O)CN1CCCC1`, the Potency result in [1] and in assay [10] was “inactive” each time. In addition, the Potency in assay [2] was 5.96 µM (active). Also, the activity (max response) in assay [11] is 3.45%.
Turning to `COCCc1ccc(OCC2CO2)cc1` (configuration not stated), the Potency entry in assay [1], in assay [2] and in assay [10] was “inactive” in each case. In addition, the activity (max response) in assay [11] is -2.52%.
On to `C#CC(C)(CC)OC(=O)c1ccccc1C(=O)O` (configuration not stated), for which the Potency entry in assay [1], in assay [2] and in assay [10] was “inactive” each time. Moreover, the activity (max response) in assay [11] is 8.16%.
As to `CC(=O)OC[C@H]1O[C@@H](n2ncc(=O)[nH]c2=O)[C@H](OC(C)=O)[C@@H]1OC(C)=O`, the Potency result in assay [1], in [2] and in assay [10] was “inactive” each time. The activity (max response) in assay [11] was -6.84%.
For the compound `CCCN(CCC)C(=O)C(CCC(=O)O)NC(=O)c1ccccc1` (configuration not stated), the Potency entry in assay [1], in assay [2] and in assay [10] was “inactive” throughout. In addition, in assay [11], the activity (max response) is 0.293% and -17.2%.
With `CCCCCCCC(=O)OCC(COC(=O)CCCCCCC)OC(=O)CCCCCCC`, the Potency entry in assay [1] and in [2] was “inactive” each time. The activity (max response) in [11] was 8.32%.
In the case of `CC(NC(CCc1ccccc1)C(=O)O)C(=O)N1C(=O)N(C)CC1C(=O)O` (configuration not stated), the Potency result in assay [1], in [2] and in assay [10] was “inactive” in each case. The activity (max response) in [11] was 6.3%.
As to `CC(=O)N1C[C@H](O)C[C@H]1C(=O)O`, the Potency result in assay [1], in assay [2] and in assay [10] was “inactive” each time. The activity (max response) in assay [11] is 0.891%.
As to `O=C(NCC(=O)N1CCCC1)Nc1ccc2cnccc2c1`, the Potency entry in [1] and in [10] was “inactive” each time. Moreover, in assay [2], the Potency was 8.2 µM (active). For the same compound, in [11], the activity (max response) is -10.6%.
For the compound `COc1ccc(CN(CCN(C)C)c2ncccn2)cc1`, the Potency entry in assay [1] and in assay [2] was “inactive” each time. For the same compound, the activity (max response) in [11] is -7.84%.
As to `CC(C)(C)NC[C@H](O)COc1nsnc1N1CCOCC1`, the Potency entry in assay [1] and in assay [2] was “inactive” each time. In assay [11], the activity (max response) is -5.85%.
With `NC(CSCC(=O)O)C(=O)O` (configuration not stated), the Potency entry in [1], in assay [2] and in [10] was “inactive” in each case. Also, the activity (max response) in [11] was -12%.
Consider `CCN1CCN(Cc2ccc(NC(=O)c3ccc(C)c(NC(=O)c4cncc(-c5cccs5)c4)c3)cc2C(F)(F)F)CC1`, for which the Potency entry in assay [1] was “inactive”. The Potency is 14.6 nM (active) and 26.3 nM (active) in [2]; 2 µM (active) in [11].
For the compound `OCc1cccnc1`, the Potency entry in assay [1] and in assay [2] was “inactive” throughout. Also, the activity (max response) in assay [11] is 0.385%.
For `COc1cc2nc(-c3cc(F)ccc3O)nc(N[C@@H]3CNC[C@H]3C(C)(C)O)c2cc1OC`, the Potency result in assay [1] is “inactive”. The Potency was 11.6 nM (active) and 5.3 nM (active) in assay [2]; 6.31 µM (active) in assay [11].
With `FC(F)(F)C(F)(F)C(F)(F)C(F)(F)C(F)(F)C(F)(F)C(F)(F)C(F)(F)Br`, the Potency entry in assay [1] and in assay [2] was “inactive” throughout. In assay [11], the activity (max response) was 7.96%.
On to `CCCC(=O)O[C@]1(C(=O)CO)CC[C@H]2[C@@H]3CCC4=CC(=O)CC[C@]4(C)[C@H]3[C@@H](O)C[C@@]21C`, for which the Potency result in assay [1] and in assay [2] was “inactive” each time. Moreover, the activity (max response) in [11] was -3.14%.
As for `O[C@@H]1CO[C@H]2[C@@H]1OC[C@@H]2O`, the Potency result in assay [1] and in assay [2] was “inactive” in each case. The activity (max response) in assay [11] is -0.327%.
For the compound `NC(=O)CC[C@@H](N)C(=O)O`, the Potency entry in [1] and in assay [2] was “inactive” throughout. In addition, the activity (max response) in assay [11] was 12.6%.
Regarding `O=C(O)CNC(=O)c1ccccc1`, the Potency entry in [1] and in assay [2] was “inactive” each time. For the same compound, in [11], the activity (max response) is 6.31%.
Consider `Cc1cc(-n2nc3ccc(Cl)cc3n2)c(O)c(C(C)(C)C)c1`, for which the Potency result in [1], in assay [2] and in assay [10] was “inactive” throughout. Moreover, in [11], the activity (max response) was 9.75%.
As to `CC(=O)NS(=O)(=O)c1ccc(N)cc1`, the Potency result in assay [1] and in [2] was “inactive” each time. Moreover, the activity (max response) in assay [11] is 4.13%.
Take `CC(=O)OC[C@H]1O[C@@H](OC(C)=O)[C@H](OC(C)=O)[C@@H]1OC(C)=O`: the Potency entry in [1], in assay [2] and in assay [10] was “inactive” in each case. The activity (max response) in assay [11] is 10.4%.
With `O=C1CC[C@@H](C(=O)O)N1`, the Potency result in assay [1], in assay [2] and in assay [10] was “inactive” each time. Moreover, the activity (max response) in [11] is -6.66%.
On to `O=C1c2ccccc2C(=O)C1c1ccccc1`, for which the Potency entry in [1] and in assay [2] was “inactive” each time. Besides, the activity (max response) in assay [11] was 5.96%.
Regarding `CN=C(N)NC(=O)Nc1c(C)cccc1C`, the Potency result in [1], in assay [2] and in assay [10] was “inactive” in each case. Further, the activity (max response) in assay [11] was -3.82%.
As to `O=C(c1ccco1)N1CCNCC1`, the Potency entry in [1], in assay [2] and in assay [10] was “inactive” throughout. For the same compound, in assay [11], the activity (max response) was -4.62%.
For `Nc1nc2c(ncn2CCC(CO)CO)c(=O)[nH]1`, the Potency entry in [1], in assay [2] and in assay [10] was “inactive” in each case. The activity (max response) in assay [11] is -4.77%.
For `COc1cc(S(N)(=O)=O)cc(C(=O)O)c1OC`, the Potency entry in assay [1], in assay [2] and in [10] was “inactive” in each case. Also, the activity (max response) in assay [11] was 10.1%.
As for `C[C@H]1O[C@H](O[C@H]2[C@H](O)[C@@H](O)[C@@H](O[C@H]3[C@H](O)[C@@H](O)[C@H](O)O[C@@H]3CO)O[C@@H]2CO)[C@H](O)[C@@H](O)[C@@H]1N[C@H]1C=C(CO)[C@@H](O)[C@H](O)[C@H]1O`, the Potency result in assay [1], in assay [2] and in assay [10] was “inactive” each time. In assay [11], the activity (max response) was -2.85%.
`CCOc1ncc(F)c(=O)[nH]1`: the Potency entry in assay [1] and in assay [2] was “inactive” throughout. Moreover, the activity (max response) in assay [11] was 18.7%.
`Cc1ncc([N+](=O)[O-])n1C`: the Potency result in assay [1], in assay [2] and in assay [10] was “inactive” throughout. In assay [11], the activity (max response) was 9.67%.
For `CCOc1cc2ncc(C#N)c(Nc3ccc(F)c(Cl)c3)c2cc1NC(=O)/C=C/CN(C)C`, the Potency result in assay [1] is “inactive”. In addition, the Potency in assay [2] is 0.235 µM (active); in assay [11], 0.631 µM (active); in assay [10], 3.55 µM (active).

Source of the values: PubChem BioAssay (NCATS).
